# Laboratory results taken from PubChem BioAssay AID977607 (Broad Institute, 2014).
# Screen size: about 1,500 compounds; about 460 (31%) were called active. About 1% were inconclusive and are not listed.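 Rule for the calls: active = curve reaches 40% activation over neutral controls at an AC40 no higher than the top valid tested concentration; inconclusive = no clear call, values can overlap the other calls; inactive = signal moving opposite to the expected increase, and the rest.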 Only a sample is shown. Measured potencies and affinities stand elsewhere.
# Experiment: GLuc-reported insulin release enhancers, glucose-stimulated beta cells – cell-based, INS-1E, Gaussia luciferase, luminescence, cherry-pick, set 2, dose response (AID 977607);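 note: 0% = median of the plate neutral control wells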
# Conditions: INS-1E GLuc insulin secretion reporter, 2-3 h, hits give high values; at 35 µM, 100% = signal doubled over neutral wells unless noted
row,SMILES,max activation
1,CC(C(=O)Nc1ccc2[nH]c(=O)[nH]c2c1)N1CCN(Cc2ccc3c(c2)OCO3)CC1 (centres undefined),"-27.3% [at 11 µM, 100% = signal doubled over neutral wells] (inactive)"
2,O=C1NC(=O)C2(CCCCC2C2CCCCC2)N1 (centres undefined),"32.9% [at 0.135 µM, 100% = signal doubled over neutral wells] (inactive)"
3,Cc1ccc(S(=O)(=O)N(C)c2nc3ccccc3n3c(C(C)C)nnc23)cc1,"-16.3% [at 0.42 µM, 100% = signal doubled over neutral wells] (inactive)"
4,Cc1ccc(C(=O)Nc2cccc(C(=O)N/N=C/c3ccc(F)cc3)c2)cc1,"-21.7% [at 0.046 µM, 100% = signal doubled over neutral wells] (inactive)"
5,O=C(O)COc1ccccc1-c1ccccc1,"-20.7% [at 3.8 µM, 100% = signal doubled over neutral wells] (inactive)"
6,CCCCCCC1CCC(C(=O)Nn2c(C)nc3ccccc3c2=O)CC1 (centres undefined),"26.8% [at 0.015 µM, 100% = signal doubled over neutral wells] (inactive)"
7,Cc1nn(-c2ccccc2)c(N2CCCC2)c1/C=N/O,"-12.4% [at 0.046 µM, 100% = signal doubled over neutral wells] (inactive)"
8,COc1ccccc1NS(=O)(=O)c1cccc(C(=O)N/N=C/c2c(C)nn(-c3ccccc3)c2N2CCCC2)c1,-50.5% (inactive)
9,CC(C)NC(=O)OC[C@H]1O[C@H](C#Cc2ccc(C(C)(C)C)cc2)C=C[C@H]1O,54.1% (inactive)
10,CC(C)NC(=O)C1(C)CN(S(C)(=O)=O)CC(=O)N1CCCN1CCOCC1 (centres undefined),"-19.6% [at 0.015 µM, 100% = signal doubled over neutral wells] (inactive)"
11,O=C(O)c1ccc(-n2nnnc2SCc2cccc(Br)c2)cc1,"-16.4% [at 0.135 µM, 100% = signal doubled over neutral wells] (inactive)"
12,O=C(O)c1ccc(-n2nnnc2SCc2ccccc2Br)cc1,24.2% (inactive)
13,O=C(Nc1ccc(F)cc1)C1COc2ccccc2O1 (centres undefined),-26.7% (inactive)
14,Cc1ccc(CS(=O)Cc2ccc(C(=O)NCc3ccccc3)o2)cc1 (centres undefined),"8.81% [at 1.2 µM, 100% = signal doubled over neutral wells] (inactive)"
15,Clc1ccc(OCCn2ccnc2)c(Cl)c1,53.2% (inactive)
16,COc1ccc(/C=C/c2noc(-c3ccccc3OC(C)=O)n2)cc1,-25.1% (inactive)
17,O=C(COc1cccc2c1CCNC2=O)NC1CCCCC1,"-23.7% [at 1.2 µM, 100% = signal doubled over neutral wells] (inactive)"
18,CCCCOc1ccc(C2=NNC(=O)CC2)cc1,"-15.4% [at 3.8 µM, 100% = signal doubled over neutral wells] (inactive)"
19,COCCNc1nc(N2CCCCC2)c2cnn(C)c2n1,"-16.6% [at 0.42 µM, 100% = signal doubled over neutral wells] (inactive)"
20,Cc1c(P(=S)(c2ccccc2)c2ccccc2)[n+]2ccccc2n1C/C=C/c1ccccc1,-32.8% (inactive)

row,SMILES,max activation
1,O=C(Nc1ccc(C(=O)N2CCCC2)cc1)c1cccc(C(F)(F)F)c1,"-13% [at 0.015 µM, 100% = signal doubled over neutral wells] (inactive)"
2,O=c1[nH]c2ccccc2nc1-c1nnnn1C1CCCC1,-11.7% (inactive)
3,COc1ccc(CN2CCOC2=O)cc1OC,"-24.4% [at 0.046 µM, 100% = signal doubled over neutral wells] (inactive)"
4,COc1ccc(-c2nc(N)ncc2-c2ccc(OC)c(OC)c2)c(O)c1,"-26.8% [at 0.046 µM, 100% = signal doubled over neutral wells] (inactive)"
5,COc1ccc(CNC(=O)CCn2c(=O)oc3ccccc32)c(OC)c1,"-18.2% [at 3.8 µM, 100% = signal doubled over neutral wells] (inactive)"
6,O=C([C@H]1O[C@@H](n2ccc(=O)[nH]c2=O)[C@H](O)[C@@H]1O)N1CCN(c2ccc(Cl)cn2)CC1,"-17.9% [at 1.2 µM, 100% = signal doubled over neutral wells] (inactive)"
7,CS(=O)(=O)N1CCCCC1c1cc(C(=O)Nc2cccc(C#N)c2)no1 (centres undefined),"-20.8% [at 0.135 µM, 100% = signal doubled over neutral wells] (inactive)"
8,COc1ccc(C2=NOC(C(=O)Nc3cccnc3)C2)cc1OC (centres undefined),"36.7% [at 11 µM, 100% = signal doubled over neutral wells] (inactive)"
9,COc1ccc(-c2noc(CCC(=O)Nc3cccnc3)n2)cc1OC,10.9% (inactive)
10,CCC(CC)NC(=O)c1ccccc1Oc1ccccc1,"-14.5% [at 0.046 µM, 100% = signal doubled over neutral wells] (inactive)"
11,CC(=O)c1ccc2c(c1)N(Cc1ccccc1)C(=O)C(C)S2 (centres undefined),"-15.7% [at 3.8 µM, 100% = signal doubled over neutral wells] (inactive)"
12,CC(C)(C)c1ccc(C#C[C@@H]2C=C[C@H]3OC(=O)CC/C=C/CCC(=O)OC[C@H]3O2)cc1,"-35.6% [at 3.8 µM, 100% = signal doubled over neutral wells] (inactive)"
13,CCOC(=O)C1=C(COC(=O)c2cccs2)NC(=O)NC1C (centres undefined),"39.2% [at 11 µM, 100% = signal doubled over neutral wells] (inactive)"
14,Cc1ccc2sc(-c3ccc(NC(=O)c4cc(-n5cnnc5)ccc4Cl)cc3)nc2c1,38.9% (inactive)
15,CCOc1cc(NC(=O)c2ccco2)c(OCC)cc1NC(=O)c1cc(OC)c(OC)c(OC)c1,33.6% (inactive)
16,COc1ccc(-c2c(NC(=O)c3ccco3)oc3ccc(Cl)cc3c2=O)cc1,"-15.5% [at 0.42 µM, 100% = signal doubled over neutral wells] (inactive)"
17,Cc1c(Cc2ccccc2)sc(NC(=O)c2ccco2)c1C(N)=O,"-16.3% [at 0.015 µM, 100% = signal doubled over neutral wells] (inactive)"
18,Cc1ccc(C2(C)NC(=O)N(CC(=O)Nc3ccc(-c4nc5ccc(C)cc5s4)cc3)C2=O)cc1 (centres undefined),-34.8% (inactive)
19,Cc1ccnc(NC(=O)CNC(=O)c2ccco2)c1,"-26.8% [at 3.8 µM, 100% = signal doubled over neutral wells] (inactive)"
